# MT1-MMP txn act = MT1-MMP promoter reporter activation – cell-based, luciferase luminescence, primary screen; HT1080 MT1-MMP promoter luciferase reporter, overnight; active compounds read high; activation factor at 10 µM; hit rate 0.16% among 86,000;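 active means activation factor of at least 2 for MT1-MMP transcription at 10 µM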
# TNAP act mid DEA = human TNAP enzyme activators, primary screen, biochemical, luminescent, intermediate phosphate acceptor level; purified TNAP, CDP-star luminescence, 100 mM DEA, 30 min; active compounds read high; scale: 0 levamisole-inhibited, 1 vehicle-only enzyme; activation factor at 20 µM; 64,000 tested, under 10 active; AID 813, 2007;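 active means activation factor of at least 2 at 20 µM, relative to controls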
# Target sequence (P05186 whole entry, looked up): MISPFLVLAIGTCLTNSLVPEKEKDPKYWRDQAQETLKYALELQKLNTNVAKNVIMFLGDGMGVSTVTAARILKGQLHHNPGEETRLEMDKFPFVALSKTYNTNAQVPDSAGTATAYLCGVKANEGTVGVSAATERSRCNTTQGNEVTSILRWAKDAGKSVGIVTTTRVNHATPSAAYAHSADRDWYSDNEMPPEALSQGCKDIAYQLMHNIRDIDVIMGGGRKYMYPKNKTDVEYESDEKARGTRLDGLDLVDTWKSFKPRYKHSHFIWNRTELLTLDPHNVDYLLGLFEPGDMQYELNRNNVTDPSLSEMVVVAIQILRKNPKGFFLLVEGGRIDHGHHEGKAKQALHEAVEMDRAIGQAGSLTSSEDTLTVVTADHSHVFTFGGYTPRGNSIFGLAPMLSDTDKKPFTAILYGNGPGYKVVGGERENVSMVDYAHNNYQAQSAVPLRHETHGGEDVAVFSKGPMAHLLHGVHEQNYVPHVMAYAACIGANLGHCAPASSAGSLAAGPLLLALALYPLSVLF
# HePTP inh = inhibitors of human HePTP phosphatase, primary screen, biochemical, absorbance, leukemia target; Tyrosine-protein phosphatase non-receptor type 7 (Homo sapiens), P35236; recombinant HePTP phosphatase activity, OD absorbance; inhibition, % at 20 µM; hit rate 0.64% among 110,000; AID 521, 2006; in the data active means inhibition above about 50%;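 further: plate controls were vehicle for no effect and reference inhibitor for full effect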
# Smad3 FoxH1 inh = Smad3/FoxH1 peptide binding inhibitors, primary screen, biochemical, TR-FRET | Mothers against decapentaplegic homolog 3 (Homo sapiens), P84022 | TR-FRET Smad3/Dy647-FoxH1 peptide binding, europium anti-His | inhibition, % at 25 µM | hit rate 0.29% among 88,000 | AID 630, 2007;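 active means compounds that reduce the energy-transfer binding signal between the protein and its labelled peptide by more than half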;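 further: 0% = Smad3 plus labelled peptide maximal FRET and 100% = peptide-only background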
# Ec RNAP inh = E. coli RNAP inhibitors, biochemical; DNA-directed RNA polymerase subunit beta (Escherichia coli (strain K12)), P0A8V2; E. coli RNA polymerase, fluorescence transcription assay; inhibition, %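 (tested at 10 µM)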; hit rate 0.2% among 62,000; in the data active means inhibition above about 20%;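 further: 0% = enzyme without compound and 100% = no enzyme blank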
# * hit, by the source's call; x = no result shown; [ ] = another dose, or the depositor's remark. Most compounds without a hit are left out; they make up all but 0.8% or so of the library.
SMILES,MT1-MMP txn act,TNAP act mid DEA,HePTP inh,Smad3 FoxH1 inh,Ec RNAP inh
CCOc1cc(C=O)ccc1OCCN1CCOCC1,x,x,-12,x,x
Cc1ccc(N2NC(=O)/C(=C\c3ccco3)C2=O)cc1C,x,x,-8,x,x
CCCC(=NC(C)C)C1=C(O)CC(C)(C)CC1=O,x,x,1,x,x
Cc1cc(N/C=C/C(=O)c2ccc(Cl)s2)no1,x,x,102*,x,x
Cc1ccc([N+](=O)[O-])c2c1NC(c1ccc(Br)cc1)C1CC=CC21 (centres undefined),x,x,8,x,x
Fc1ccc(OCCn2ccnc2)cc1,x,x,0,x,x
CCOC(=O)c1c(C)oc2c1c(C(c1cccnc1)N1CCCCC1)c(O)c1ccccc12 (centres undefined),1.9,x,x,74*,x
CCOC(=O)c1ccc(NC(=O)CN(c2ccccc2OCC)S(=O)(=O)c2ccccc2)cc1,x,x,104*,x,x
COc1ccc(Cl)cc1C(=O)Nc1ccc(N2CCCCC2)c(Cl)c1,x,x,-7,x,x
Cc1sc2c(c1C)CN(Cc1ccco1)CN2C(=O)c1ccccc1,2.1*,0.7,6,5,-1
CC12CC3CC(C)(C1)CC(C(=O)CCC(=O)O)(C3)C2,x,x,7,x,x
Cc1[nH]c2ccccc2c1/C=C/c1nc2ccccc2c(=O)n1-c1ccc([N+](=O)[O-])cc1,x,x,10,x,x
O=C(Cc1ccccc1)NN=C1c2ccccc2-c2ccccc21,x,x,-2,x,x
CCOC(=O)CN1C(=O)C(Sc2nnc(-c3ccccc3OC)s2)CCc2ccccc21 (centres undefined),1.3,x,x,-1,x
O=C1OC(c2ccccc2)=C/C1=C/c1ccc(-c2ccc([N+](=O)[O-])cc2Br)o1,x,x,104*,x,x
O=C(CN1C(=O)/C(=C\c2ccccc2F)SC1=S)Nc1ccc(C(=O)O)cc1,x,x,53*,x,x
Clc1ccccc1C1Nc2cccc3cccc(c23)N1,x,x,-20,x,x
N#Cc1c(/N=C/c2ccc(Br)s2)sc2c1CCC2,2*,x,x,-1,x
CC(C)(C)C(=O)c1no[n+]([O-])c1C(=O)C(C)(C)C,x,x,8,x,x
O=C(COc1ccc(F)cc1)N1CCC(c2ccccc2)C1 (centres undefined),2.1*,x,x,-3,x
Cc1sc2ccccc2[n+]1CCC(=O)O,x,x,x,72*,x
CCOc1ccccc1/C=C1/C(=O)NN(c2ccc(C)c(C)c2)C1=O,x,x,-5,x,x
O=C(NCc1ccccc1)c1c[nH]c2cc3c(cc2c1=O)OCCO3,2.2*,x,x,4,x
COc1ccccc1C1CC(c2cccs2)=Nc2ccccc2S1 (centres undefined),2.1*,x,x,-3,x
COC(=O)c1sc(NC(=O)CCc2ccccc2)c(C(=O)OC)c1C,x,x,104*,x,x
SMILES,MT1-MMP txn act,TNAP act mid DEA,HePTP inh,Smad3 FoxH1 inh,Ec RNAP inh
O=S(=O)(O)c1ccc(N=Nc2ccc3c(S(=O)(=O)O)cccc3c2O)c2ccccc12,x,x,x,18,x
O=C(Cc1ccc(F)cc1)Nc1cccc2ccccc12,x,x,103*,x,x
Cc1cccc(N2C(=O)C(Cl)=C(N3CCOCC3)C2=O)c1C,x,x,-1,x,x
CC1=C(C(=O)OCC(C)C)C(c2ccc(Br)cc2)NC(=O)N1 (centres undefined),x,x,60*,x,x
CCc1cc2c(SCC(=O)c3cccs3)ncnc2s1,1.2,0.9,8,9,24*
O=S(=O)(O)c1ccc2c(N=Nc3c(O)ccc4ccccc34)cccc2c1,x,x,x,9,x
Cc1ccc(C(C)C)c(OCC(=O)Nc2ccc(OC(F)(F)F)cc2)c1,x,x,83*,x,x
COc1cc(/C=C2\C(=O)N(c3nc(-c4ccc(Cl)cc4)cs3)N=C2C)cc(OC)c1OC,x,x,13,x,x
CCN(CC)C(=O)c1cc2c(=O)n3cccc(C)c3nc2n1C,1.1,1,3,10,-1
CCC(C)(C)C1CCc2c(sc(NC(=O)c3ccc([N+](=O)[O-])c(C)c3)c2C(N)=O)C1 (centres undefined),x,x,4,x,x
CCCNC(=O)c1cc(-c2ccc(Br)cc2)on1,1.5,0.9,2,5,4
CN1CCN(CN2C(=O)[C@H]3[C@H]4C=C[C@@H]([C@@H]3C2=O)[C@H]2[C@@H]3C(=O)N(CN5CCN(C)CC5)C(=O)[C@@H]3[C@@H]42)CC1,x,x,x,57*,x
COc1ccc(CNCc2ccc(OC)c(OC)c2)cc1,x,x,4,x,x
N=c1sc(Cc2ccccc2Cl)cn1CC(=O)c1ccc(Br)cc1,x,x,2,x,x
COC(=O)CCC(=O)NNc1ccc([N+](=O)[O-])cc1,x,x,60*,x,x
